# D2 ag-1 – Beta-Arrestin HTS for Positive Allosteric Modulators of the Human D2 Dopamine Receptor: Agonists | D(2) dopamine receptor (Homo sapiens), P14416 | DiscoveRx PathHunter D2 beta-arrestin, luminescence, 90 min; 100% = 57 uM dopamine signal | activation, % (no concentration beside the values) | hit rate 0.084% among 360,000; in the data active = activation above about 40%; inconclusive = between about 15% and that limit
# Target sequence (P14416 whole entry, looked up): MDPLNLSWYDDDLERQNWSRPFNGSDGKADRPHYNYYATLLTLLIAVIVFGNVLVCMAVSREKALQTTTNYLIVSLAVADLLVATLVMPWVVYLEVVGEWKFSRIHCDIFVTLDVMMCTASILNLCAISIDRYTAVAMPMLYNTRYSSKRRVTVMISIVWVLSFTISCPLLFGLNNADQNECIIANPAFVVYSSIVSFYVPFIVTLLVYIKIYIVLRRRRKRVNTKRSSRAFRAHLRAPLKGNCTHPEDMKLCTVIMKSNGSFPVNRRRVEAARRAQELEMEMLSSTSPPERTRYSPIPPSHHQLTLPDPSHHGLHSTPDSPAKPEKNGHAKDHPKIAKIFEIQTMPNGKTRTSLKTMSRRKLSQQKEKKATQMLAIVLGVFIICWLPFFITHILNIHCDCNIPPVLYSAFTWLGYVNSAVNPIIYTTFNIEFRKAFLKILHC
#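 Agonist mode: compounds alone added to overnight-plated D2 PathHunter cells for 90 min at 37 C, with 57 uM final dopamine (EC100) defining full response. Beta-arrestin recruitment detected by chemiluminescent reagent, read after 1 h at ambient temperature.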
# D2 PAM-1 – Beta-Arrestin HTS for Positive Allosteric Modulators of the Human D2 Dopamine Receptor: Potentiators; D(2) dopamine receptor (Homo sapiens), P14416; DiscoveRx D2 beta-arrestin cells, luminescence, 90 min; 100% = 57 uM dopamine signal; potentiation, % (test concentration not listed); hit rate 0.23% among 360,000; AID 624464, 2012; in the data active = potentiation above about 50%; inconclusive = mostly about 30% to 49%
#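 PathHunter D2 cells, attached overnight at 37 deg C, received compound in DMSO plus dopamine at EC20 (50 nM final) for 90 min at 37 deg C. Beta-arrestin recruitment was read as luminescence after 1 h with detection reagent at ambient temperature.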
# D2 PAM-2 – HTS Assay for Positive Allosteric Modulators of the Human D2 Dopamine Receptor: Primary Screen for Potentiators | D(2) dopamine receptor (Homo sapiens), P14416 | HEK293 T-REx D2, calcium flux, EC20 dopamine potentiation | potentiation, % at 10 µM | hit rate 0.34% among 340,000;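 active = potentiation over 3 SD above the plate norm, cut at about 30% in these data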; note: 0% is about no effect
#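 Cells plated with tetracycline inducer and held overnight at 30 C; calcium dye loaded 30–90 min at room temperature; baseline taken, compound added and read 180 s; EC20 dopamine then added and read 180 s.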
# D2 ag-2 – HTS Assay for Allosteric Agonists of the Human D2 Dopamine Receptor: Primary Screen for Agonists; HEK293 T-REx D2 cells, calcium flux agonist mode; D(2) dopamine receptor (Homo sapiens), P14416; activation, % at 2 µM; hit rate 0.53% among 340,000;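 active = activation over 3 SD above normal in the single-dose calcium agonist read, cut at about 30% in these data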; note: 0% is about no effect
#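 Tetracycline-induced HEK293 T-REx cells with force-coupled D2 receptor, plated overnight at 30 C, loaded with no-wash calcium dye. After a 10 s baseline, compound was pin-added and calcium flux read kinetically for 180 s; calcium rises flagged agonists.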
# D2 antag – HTS Assay for Allosteric Antagonists of the Human D2 Dopamine Receptor: Primary Screen for Antagonists | D(2) dopamine receptor (Homo sapiens), P14416 | HEK293 TREx D2 cells, calcium flux, dopamine EC80 | inhibition, % at 10 µM | hit rate 2% among 340,000 | AID 485344, 2010; in the data active = inhibition above about 30%; inactive = below that, where a call was filed; note: 0% is about no effect
#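 Inhibition of EC80 dopamine-driven calcium flux, recorded kinetically, defines activity here; cells are a tetracycline-induced HEK293 T-REx line expressing force-coupled D2.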
# D3 ag – qHTS of D3 Dopamine Receptor Agonist: D3 Dopamine Receptor B-arrestin Agonist Confirmatory Assay; AID 720506, 2013; hit rate 4% among 2,300; Potency, µM (series often up to 76.9 µM), inactives show at the highest dose activation, actives largely listed as activators; shares compounds with D2 ag-2; DiscoveRx D3 beta-arrestin cells, luminescence, 90 min;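 note: potency is the fitted concentration of half-maximal effect; 100% = dopamine control response; nearly all actives have a fitted effect of over 70% in size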
# D2 ag-3 – qHTS of D3 Dopamine Receptor Agonist: D2 Dopamine Receptor B-arrestin Agonist Counterscreen | shares compounds with D2 ag-2 | DiscoveRx PathHunter D2 beta-arrestin, luminescence, 90 min; response scale: percent relative to full dopamine signal | Potency, µM (titrated, usually from 76.9 µM), inactives show at the highest dose activation, actives largely listed as activators | hit rate 5.9% among 2,300 | AID 720507, 2013; note: potency is the fitted concentration of half-maximal effect; % of control where 0% means no effect; nearly all actives have a fitted effect of over 70% in size
# Numbers without * were called inactive; ? = inconclusive; · = no result shown. The list is not random: actives were taken first. Their share in the collection is about 2.4%. Unless noted, calls come from the whole dose curve; as a rule, active = well fitted activation curve with a large enough effect; inconclusive = small, poorly fitted or top-dose-only effect; inactive = flat fitted curve, though single readings scatter.
SMILES,D2 ag-1,D2 PAM-1,D2 PAM-2,D2 ag-2,D2 antag,D3 ag,D2 ag-3
O=C(NC(Cc1c[nH]c2ccccc12)C(=O)O)/C(=C\c1ccccc1)NC(=O)c1ccccc1 (configuration not stated),-6.0,-1.5,-3.4,-0.4,-12.8,·,·
CC(=O)NCCn1c(SCc2ccc(C)cc2)nc2ccccc2c1=O,-1.7,6.8,-1.5,-0.2,-3.9,·,·
CN1/C(=C/C=C(/C#N)C(N)=O)C(C)(C)c2ccccc21,-6.9,-19.3,·,·,·,·,·
CC(OC(=O)c1nc(Cl)ccc1Cl)C(=O)NC1CCCCC1C (configuration not stated),15.0,-4.7,-6.7,-0.1,5.6,-3.5%,-1.3%
O=C(CN1CCN(C(=O)c2ccco2)CC1)Nc1ccc2c(c1)OCCO2,?,11.3,-17.7,61.3*,53.5*,24.7%,24.0%
COc1ccc(/C=C/C(=O)Nc2ccccc2C(=O)N2CCCC2)cc1,0.8,13.6,8.9,-0.4,-2.8,·,·
O=C(C1CCCN1C(=O)c1cccs1)N1CCN(Cc2ccc3c(c2)OCO3)CC1 (configuration not stated),-3.2,9.6,-19.8,63.0*,36.6*,3.9%,16.2%
CC1CCCN(CCCNC(=O)c2ccc(NC(=O)C3=CSCCO3)cc2)C1 (configuration not stated),-1.1,-18.3,-0.3,0.3,-2.1,·,·
Cc1cc(C)c(OCC(O)CN2CCN(c3ccccn3)CC2)c(C)c1 (configuration not stated),48.2*,?,-25.9,78.8*,78.1*,0.0794µM*,10µM*
CCCCCn1c(=O)c(F)cn(Cc2ccc(OC)c([N+](=O)[O-])c2)c1=O,-3.8,-0.8,9.7,0.7,-0.3,·,·
O=C(O)CNC(=O)c1ccc(NC(=O)/C(=C/c2cccc([N+](=O)[O-])c2)NC(=O)c2ccco2)cc1,-4.7,-5.3,-23.3,47.0*,16.0,-4.4%,-5.5%
COc1ccc(CN2CCN(c3ncccn3)CC2)c(C)c1C,47.1*,5.2,-29.5,87.6*,93.4*,?,2.24µM*
CCOC(=O)NC(=O)CSc1nnnn1-c1ccccc1,-3.8,-15.6,4.3,-0.4,-0.3,·,·
CCOc1ccccc1N1CCN(Cc2cccc(OC)c2OC)CC1,2.0,4.0,-31.6,26.2,87.4*,-22.0%,-2.7%
Cc1cccc(-n2c(C)nc3ccsc3c2=O)c1,-5.7,-5.4,·,·,·,·,·
COc1ccccc1C1CCN(Cc2cccc(C(=O)N3CCC(O)CC3)c2)CC1,-0.4,-4.8,-23.7,74.7*,75.5*,-3.7%,6.0%
Nc1nonc1-n1nnc(C(=O)N/N=C/c2cccc(Cl)c2)c1-c1ccc2c(c1)OCO2,-8.3,-8.2,0.8,0.8,-36.5,·,·
O=c1[nH]c(-c2ccco2)nc2sc3c(c12)CCCC3,0.5,-6.8,-21.3,52.1*,8.9,-4.8%,-4.6%
Cc1ccc(NNC(=O)c2cc(C)on2)c(C)c1,2.1,-2.1,7.3,1.1,-7.9,·,·
COc1cccc(C(=O)O[C@H]2[C@H](Cc3ccccc3)NS(=O)(=O)[C@H]3C[C@@H]4C=C[C@]23O4)c1,-2.6,-2.8,·,·,·,·,·
COc1cc(CN2CCC(Cc3ccccc3)CC2)c([N+](=O)[O-])cc1OC,-3.5,-20.9,-1.6,0.8,14.9,·,·
